Assay outcomes deposited in PubChem by National Center for Advancing Translational Sciences (NCATS).
CHX counter: Cycloheximide Counterscreen for Small Molecule Inhibitors of Shiga Toxin. cell reporter, cycloheximide protein synthesis inhibition counterscreen. max response, %. actives 12% (n = 300,000); in the data active means max response mostly above about 13%, no sharp cut-off; inactive means mostly below about 14%; further: read at 38.3 µM for the half of the compounds with a filed dose; 0% is about no effect
Pf growth 48h: Primary qHTS for delayed death inhibitors of the malarial parasite plastid, 48 hour incubation; actives 5.9% (n = 310,000); P. falciparum luciferase growth in erythrocytes, 48 h; Potency, µM (top dose mostly 28.7 µM), without a hit: top-dose activity change, negative = inhibition, usual class: inhibitors; further: potency means the concentration at half of the fitted maximal effect; on the % scale 0 is the no-effect control and ±100 the full control effect
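Luminescence readout; reporter = integrated firefly luciferase in P. falciparum. RBC culture at 2% hematocrit, 0.1% parasitemia final, 37 C/5% CO2; decreased signal taken as growth inhibition.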
Shiga inhibitor: A qHTS for Small Molecule Inhibitors of Shiga Toxin; Vero cells, Shiga toxin protein synthesis inhibition reporter; inhibition, % at 38.7 µM; actives 9.2% (n = 290,000); in the data active means inhibition mostly above about 28%, no sharp cut-off; inactive means mostly below about 43%; further: 0% is about no effect
LASV entry inh: qHTS for Inhibitors of binding or entry into cells for Lassa Virus | Lassa virus pseudotype entry inhibition, cell reporter | Potency, µM (titrated, usually from 37.9 µM), for the others: top-dose activity change, negative = inhibition, usual class: inhibitors | actives 1.2% (n = 300,000); calls by dose curve; tested in HEK293 cells; further: potency means the concentration at half of the fitted maximal effect; on the % scale 0 is the no-effect control and ±100 the full control effect; nearly all actives have a fitted effect of over 50% in size
Pf growth 96h: Primary qHTS for delayed death inhibitors of the malarial parasite plastid, 96 hour incubation. P. falciparum luciferase reporter growth, 96 h. Potency, µM (top dose mostly 28.7 µM), without a hit: at the top dose activity change, negative = inhibition, most hits filed as inhibitors. actives 6.9% (n = 320,000). AID 504834, 2011; further: potency means the concentration at half of the fitted maximal effect; on the % scale 0 is the no-effect control and ±100 the full control effect
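Two-generation exposure (96 h) targets delayed-death phenotype. Reporter parasites carrying integrated firefly luciferase, in red cells at 2% hematocrit and 0.05% parasitemia final, kept at 37 C, 5% CO2; luminescence loss indicates inhibition.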
MARV entry inh: qHTS for inhibitors of binding or entry into cells for Marburg Virus. Marburg virus pseudotyped entry inhibition, cell reporter. Potency, µM (series often up to 37.8 µM), without a hit: at the highest dose activity change, negative = inhibition, hits mostly inhibitors. actives 1.8% (n = 300,000); calls by dose curve; tested in HEK293 cells; further: potency means the concentration at half of the fitted maximal effect; on the % scale 0 is the no-effect control and ±100 the full control effect
Active calls of the source: *; [ ] = remark or other dose. Sampled rows, rich in hits. Any-hit rate of the full collection: about 19%. Unless noted, the call rests on the fitted dose curve; in most records, active means well fitted inhibition curve with a large enough effect; inconclusive means small, poorly fitted or top-dose-only effect, or another doubt; inactive means no such curve, though single readings can be large or run the other way.

For CCC1CCCCN1CCCNC(=O)Cn1ncn2nc(-c3ccc(OC)cc3)cc2c1=O (configuration not stated) the results were CHX counter 29.3*, Pf growth 48h -12.9%, Shiga inhibitor 54.8*, LASV entry inh 22.6%[46.1 µM], Pf growth 96h inconclusive and MARV entry inh inconclusive.
For COc1cccc(-c2cc(C(=O)N3CCN(c4ccc(F)cc4)CC3)no2)c1 the results were CHX counter -2.0, Pf growth 48h 10.7%, Shiga inhibitor -17.0, LASV entry inh -6.5%[46.1 µM], Pf growth 96h 16.6% and MARV entry inh inconclusive.
For Cn1c(=O)c2[nH]c(CNc3ccc(C(=O)O)cc3)nc2n(C)c1=O the results were CHX counter -1.2, Pf growth 48h -0.6%, Shiga inhibitor -5.6 and Pf growth 96h 14.4%.
For Cc1cccc2c3nc4ccccc4nc3n(C)c12 the results were CHX counter 18.0, Pf growth 48h 75.7%, Shiga inhibitor 23.3, LASV entry inh inconclusive, Pf growth 96h 55.1% and MARV entry inh inconclusive.
`O=C1CC(c2ccccc2)CC(O)=C1C=NCc1ccncc1` (configuration not stated) gave CHX counter -1.4, Pf growth 48h 9.0%, Shiga inhibitor -15.2, LASV entry inh -27.0%, Pf growth 96h 11.7µM* and MARV entry inh -2.8%[46.1 µM].
`CCc1ccccc1NC(=O)C1CCCN(S(=O)(=O)c2ccc3c(c2)CC(C)N3C(C)=O)C1` (configuration not stated) gave CHX counter 7.2, Pf growth 48h inconclusive, Shiga inhibitor -5.9 and Pf growth 96h 13.1µM*.
`O=C(NCc1cccnc1)Nc1ccc2c(c1)OCO2` gave CHX counter 26.8*, Pf growth 48h 61.7%, Shiga inhibitor 128.3* and Pf growth 96h inconclusive.
`CCOc1ccc(CNS(=O)(=O)c2ccc3c(c2)CCCN3C(C)=O)cc1OC` gave LASV entry inh 15.1%[46.1 µM].
For COc1ccc(CN(C2CCCC2)S(=O)(=O)c2ccccc2Br)cc1 the results were MARV entry inh 12.5µM*.
`Cc1ccc(Nc2nnns2)cc1C` gave CHX counter -2.3, Pf growth 48h 3.9%, Shiga inhibitor -13.5, LASV entry inh -2.9%, Pf growth 96h inconclusive and MARV entry inh 7.3%[46.1 µM].
Screening Cc1cc(C)cc(NC(=O)c2ccc3c(O)c(S(=O)(=O)c4ccccc4)c(=O)[nH]c3c2)c1 returned LASV entry inh -15.8%[46.1 µM].
O=C(CN1C(=O)NC(c2ccccc2)(c2ccccc2)C1=O)c1c[nH]c2ccccc12 was read as CHX counter 5.5, Pf growth 48h 11.7µM*, Shiga inhibitor -8.2 and Pf growth 96h -10.3%.
`O=c1c2ccccc2nc(/C=C/c2ccc(O)cc2)n1CCc1ccccc1` gave CHX counter 13.2, Pf growth 48h inconclusive, Shiga inhibitor 51.2, LASV entry inh 9.2µM*, Pf growth 96h inconclusive and MARV entry inh inconclusive.
COc1ccc(C2C(C(N)=O)=C(C)Nc3ncnn32)cc1 (configuration not stated) was read as CHX counter 22.2*, Pf growth 48h 24.3%, Shiga inhibitor 37.8, LASV entry inh 16.2%, Pf growth 96h -2.9% and MARV entry inh inconclusive.
Screening c1ccc(Sc2ncccn2)nc1 returned CHX counter 1.1, Pf growth 48h inconclusive, Shiga inhibitor -8.2 and Pf growth 96h 32.0%.
`C/C(=N\NC(=O)CC(C)C)c1ccc(N2CCCCC2)cc1` gave CHX counter 26.1*, Pf growth 48h 36.9%, Shiga inhibitor 71.5*, LASV entry inh 8.8%, Pf growth 96h 44.5% and MARV entry inh 10.3%.
`C#Cc1ccc([C@@H]2C=C(C(=O)N3CCN(Cc4ccccc4)CC3)O[C@H](OCC)[C@H]2CCCO)cc1` gave CHX counter -3.0, Pf growth 48h inconclusive, Shiga inhibitor -2.8 and Pf growth 96h 6.57µM*.
